High-throughput results deposited in PubChem BioAssay by several laboratories.
Sampled rows, rich in hits. Any-hit rate of the full collection: about 3.7%.
tim23-1 inh – growth inhibitors of tim23-1 mutant yeast; 330,000 tested, 1.3% active; inhibition, % at 20 µM; AID 463212; S. cerevisiae tim23-1 growth, BacTiter-Glo luminescence, 24 h;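 active means growth inhibition of the mutant yeast at or above 50%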;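 further: temperature-sensitive mutant grown at 25 °C; plate controls were DMSO-treated mutant yeast for no effect and medium wells lacking yeast for full effect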
PfHsp90 yeast 2 – reduces growth (ATP signal) of yeast expressing P. falciparum Hsp90; S. cerevisiae expressing PfHsp90, BacTiter-Glo ATP, 48 h; yeast lacking PDR1 and PDR3 efflux regulators; inhibition, % at 9.4 µM; 310,000 tested, 0.32% active; AID 504621;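 active means every replicate shows inhibition above about 80%, whatever the replicate mean, limit read from the data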;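 further: 0% = DMSO neutral controls and 100% = 20 µM radicicol positive controls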
NLRP3 yeast inh – blocks the NALP3 inflammasome reconstituted in yeast; inhibition, % at 10 µM; AID 2825; Yeast reconstituted NLRP3/ASC/caspase-1, beta-gal luminescence, 24 h; 330,000 tested, 0.39% active;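 active means inhibition of 50% or more; inactive means inhibition below 50%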;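 further: plate controls were induced DMSO wells for no effect and uninduced yeast grown without galactose for full effect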
TIM10 inh – TIM10 yeast growth inhibition; S. cerevisiae TIM10 strain growth, BacTiter-Glo luminescence, 24 h; inhibition, % at 10 µM; 330,000 tested, 1.4% active; AID 463195;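 active means inhibition of 40% or more at the single tested concentration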;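 further: wild-type TIM10 isogenic control strain grown at permissive 25 °C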
tim10-1 inh – inhibits growth of tim10-1 mutant yeast. inhibition, % at 20 µM. S. cerevisiae tim10-1 ts strain growth, BacTiter-Glo, 24 h. 330,000 tested, 2.2% active;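 active means inhibition of at least 40%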;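 further: mutant grown at 25 °C; 0% = DMSO wells with yeast and 100% = wells holding no yeast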
tim10-1 conf – confirmation of tim10-1 mutant yeast growth inhibitors; shares compounds with tim10-1 inh; S. cerevisiae tim10-1 ts strain growth, BacTiter-Glo, 24 h; inhibition, % at 20 µM; 7,400 tested, 56% active; AID 463213;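 active means inhibition of yeast growth at or above a set limit in either of two repeat tests at 20 µM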;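 further: tim10-1 mutant grown at permissive 25 °C to find synthetic lethal compounds; 0% = DMSO yeast wells and 100% = medium wells without yeast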
tim10 confirm – TIM10 yeast growth inhibition, confirmed; 4,600 tested, 63% active; AID 463215; shares compounds with TIM10 inh; inhibition, % at 10 µM; S. cerevisiae tim10 strain growth, BacTiter-Glo luminescence, 24 h;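 active means inhibition of yeast growth at or above a set limit in either of two replicates at 10 µM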;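 further: this counterscreen used the strain with wild-type TIM10; 0% = yeast with DMSO and 100% = medium wells lacking yeast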
tim23-1 confirm – tim23-1 yeast growth inhibition, confirmed; inhibition, % at 20 µM; shares compounds with tim23-1 inh; S. cerevisiae tim23-1 growth, BacTiter-Glo luminescence, 24 h; 4,400 tested, 83% active; AID 463218;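 active means inhibition above about 39% in either of two replicate wells at 20 µM, limit read from the data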;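 further: temperature-sensitive tim23-1 mutant grown at 25 °C; 0% = DMSO wells with yeast and 100% = medium wells without yeast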
* = called active by the depositor; . = no result given; ! = not confirmed by another sample.

SMILES | tim23-1 inh | PfHsp90 yeast 2 | NLRP3 yeast inh | TIM10 inh | tim10-1 inh | tim10-1 conf | tim10 confirm | others
C[C@@H]1CC=C[C@H]2[C@H]1C(=O)N(Cc1ccccc1)[C@H]2c1ccc2ccccc2c1Br | 64* | -38 | 7 | 65* | 69* | 73* | 56* | tim23-1 confirm=71*
O=C(Nc1ccc(OCC(=O)N2CCC(Cc3ccccc3)CC2)cc1)c1ccco1 | 72* | 16 | 14 | 68* | 59* | 60* | 43* | tim23-1 confirm=79*
Cc1ccc(-c2cc(-c3ccc(F)cc3)nc(N)c2C#N)o1 | 15 | -4 | -2 | 6 | 12 | . | .
O=C(NCCC1CCCCN1S(=O)(=O)c1ccccc1)C(=O)NCc1cccnc1 (centres undefined) | 7 | 9 | 16 | 4 | 14 | . | .
c1ccc(Nc2nc(-c3ccccc3)nc3ccccc23)cc1 | 65* | -19 | 30 | 27 | 47* | 26 | . | tim23-1 confirm=49*
CCOC(=O)c1c(C)sc2c1N(C(=O)CCl)c1cc(Cl)ccc1S2 | 61* | . | 17 | 21 | 43* | 43* | . | tim23-1 confirm=50*
NC(=O)c1ncn([C@@H]2O[C@H](CNCc3cnc(N4CCOCC4)nc3)[C@@H](O)[C@H]2O)n1 | . | -11 | . | . | . | . | .
COC(=O)c1sc(-c2ccc(Cl)cc2)cc1N | 19 | -51 | -47 | 23 | 18 | . | .
Cc1ccc(C2CN(C)C3(C(=O)Nc4ccccc43)C23COc2ccccc2C3=O)cc1 (centres undefined) | 53* | -11 | -19 | 29 | 45* | 37* | . | tim23-1 confirm=47*
Oc1ccc2ccccc2c1/C=N/Nc1ccccc1 | 35 | 0 | 1 | 19 | 13 | . | .
COC(=O)c1sccc1NC(=O)c1ccc(C(C)C)cc1 | 23 | -7 | 31 | -3 | 9 | . | .
Cc1cc(C)nc(SC2=CS(=O)(=O)c3ccccc32)n1 | 21 | 38 | 16 | 28 | 15 | . | .
O=C(ONC1=NCCCCC1)c1cccc([N+](=O)[O-])c1 | 78* | -6 | 8 | 82* | 61* | 38* | 90* | tim23-1 confirm=69*
O=C(NCc1ccncc1)c1cccc(S(=O)(=O)Nc2ccc(F)cc2)c1 | -8 | 3 | -2 | 1 | 3 | . | .
CCOc1ccccc1NC(=O)COC(=O)c1c(CC)noc1C | 20 | -2 | 9 | -2 | 15 | . | .
Cc1cc2nc3c(nc2cc1C)C1(C(=O)N(C)C)CCC3(C)C1(C)C (centres undefined) | 42 | -7 | -11 | 18 | 27 | . | .
CC1(C(=O)Nc2nnc(SCc3ccccc3)s2)Cc2ccccc2C(=O)O1 (centres undefined) | 52* | . | -18 | 33 | 47* | 50* | . | tim23-1 confirm=42*
Cc1ccc2c(c1)CCCN2C(=O)c1ccoc1C | 18 | 0 | -16 | -8 | 28 | . | .
Cc1[nH]n(-c2ccccc2)c(=O)c1C(C[N+](=O)[O-])c1ccc(Cl)cc1 (centres undefined) | 86* | . | 17 | 49* | 58* | 48* | 28 | tim23-1 confirm=84*
Cc1cc(C)c2cc(C)c(SCC(=O)NCc3ccco3)nc2c1 | 50* | -13 | 15 | 32 | 44* | 43* | . | tim23-1 confirm=56*
O=C(Nc1ccc2oc(-c3ccncc3)nc2c1)c1ccc2c(c1)OCCO2 | -40 | -31 | 2 | -6 | -14 | . | .
O=c1c2c(-c3cccs3)csc2ncn1/N=C/c1ccccn1 | 61* | -22 | 30 | 37 | 56* | 60* | . | tim23-1 confirm=62*
Cc1nn(C(C)C(=O)NCCc2ccco2)c(=O)c2nn(-c3ccccc3)c(C)c12 (centres undefined) | -11 | -2 | 9 | 0 | 5 | . | .
O=C(Nc1c(F)cccc1F)C1CCN(C(=O)c2cccs2)CC1 | -3 | 17 | 11 | -16 | 4 | . | .
Oc1ccc(Br)cc1-c1cc(-c2ccco2)[nH]n1 | 68* | -15 | -6 | 43* | 48* | 32* | 34* | tim23-1 confirm=52*
SMILES | tim23-1 inh | PfHsp90 yeast 2 | NLRP3 yeast inh | TIM10 inh | tim10-1 inh | tim10-1 conf | tim10 confirm | others
COc1ccccc1CCNC(=O)C(=O)NCC1OCCN1S(=O)(=O)c1ccc2c(c1)OCCO2 (centres undefined) | 0 | 9 | 0 | 5 | 6 | . | .
COc1ccc(OC2CCN(S(=O)(=O)c3ccc(OC)c(OC)c3)CC2)cc1 | 28 | 5 | 5 | 17 | 32 | . | .
Cc1ccc(N/N=C2\CS(=O)(=O)N(C)c3ccsc32)cc1 | 44 | -18 | 13 | -4 | 30 | . | .
CC12CCC(C/C1=N\OC(=O)c1ccc(F)cc1)C2(C)C (centres undefined) | 71* | 19 | 3 | 71* | 66* | 64* | 67* | tim23-1 confirm=78*
CCOC(=O)c1nnc(-c2cccs2)nc1Oc1ccc(Cl)cc1 | 49 | -2 | 15 | 19 | 27 | . | .
CSc1nc2ccc(NS(=O)(=O)c3ccc(Cl)s3)cc2s1 | 58* | -57 | 6 | 47* | 44* | 32* | 44* | tim23-1 confirm=78*
Cc1cc([N+](=O)[O-])nn1CCCC(=O)Nc1cc(Cl)ccc1Cl | 19 | -5 | 22 | -9 | 9 | . | .
FC(F)Sc1ccc(NC(=S)NC2CCCCC2)cc1 | 31 | . | 24 | 66* | 65* | 67* | 62*
C=CCNC(=O)/C(C#N)=C\c1cc(Cl)c(OCC)c(OC)c1 | 82* | -23 | 34 | 67* | 79* | 79* | 73* | tim23-1 confirm=84*
Oc1ccc(F)c2cccnc12 | -4 | 27 | 10 | 8 | 0 | . | .
N/C(Cc1ccc(Cl)c(Cl)c1)=N\OC(=O)c1cccs1 | 62* | 104* | 22 | 86* | 56* | -4 | 84* | tim23-1 confirm=42*
O=C(Nc1cccc(F)c1)c1cc(S(=O)(=O)N2CCOCC2)cs1 | 3 | -1 | 17 | -3 | 8 | . | .
Cc1noc(C)c1S(=O)(=O)Nc1ccc(C(=O)N2CCc3ccccc3C2)cc1 | 10 | -14 | 9 | 10 | 15 | . | .
Cc1cccc(NC(=O)/C(C#N)=C/c2ccccc2Cl)n1 | 71* | 23 | -4 | 42* | 52* | 25 | 32* | tim23-1 confirm=62*
COc1cccc(-c2nc(NCc3ccccc3)c3ccccc3n2)c1O | 4 | -33 | 15 | -12 | 22 | . | .
O=C(O)CCSc1ccc([N+](=O)[O-])cc1[N+](=O)[O-] | 51* | 27 | -1 | 7 | 44* | 30* | . | tim23-1 confirm=53*
COc1ccccc1-c1nc2s/c(=C\c3cccs3)c(=O)n2n1 | 78* | -14 | 12 | 57* | 64* | 29 | -18 | tim23-1 confirm=76*
